Data published in PubChem BioAssay (EPA / NIEHS).
Values joined by “and” are separate entries in the source; they are usually repeats but may differ in a detail not shown here. Equal values may be shown once. Results filed as inconclusive are left out. Active and inactive are the calls of the source. How the source made its calls: active means hit-call score of the fitted dose curve at least 0.9, where 1 is the maximum; inconclusive means response in the unintended direction; inactive means score below 0.9.

Columns and labels:
[1] = ACEA_AR_antagonist_AUC_viability: ACEA Biosciences xCELLigence Real-Time Cell Analysis on Androgen Receptor Antagonism for Viability (AID 2283776);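 further: 22Rv1 human prostate cancer cells growing on impedance electrode plates; area under impedance growth curve at 80 h after dosing as viability; hits lower the growth signal relative to DMSO meaning cytotoxicity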
Method in brief: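 22Rv1 prostate cells, continuous dosing up to 100 uM final (0.5% DMSO max), duplicate plates. Growth measured by impedance; AUC at 80 h, loss of signal vs DMSO.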

[2] = ACEA_ER_AUC_viability: ACEA Biosciences xCELLigence Real-Time Cell Analysis on Estrogen Receptor Agonism for Viability (AID 2283782);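 further: hit means loss of impedance signal meaning reduced cell growth or viability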
Method in brief: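 Viability endpoint: reduced impedance area under the curve relative to DMSO, recorded by real-time electrode sensing over ~80 h of continuous exposure. Duplicate plates of T47D in hormone-depleted medium; eight concentrations, 1:4 dilutions, 100 uM maximum.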

[3] = system: frog Estrogen Receptor (ESR1), gene 398734; experiment: ATG_frER1_XSP1: Attagene TRANS-FACTORIAL Multi-Species (XSP1) HepG2 Assay for frog Estrogen Receptor (ESR1) (AID 2283777)
Method in brief: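 HepG2 cells transiently transfected with GAL4-UAS reporter units and frog ER–Gal4 chimera were dosed for 24 h with 3 nM 6-alpha-fluorotestosterone present. Reporter mRNA was measured by RT-PCR and capillary electrophoresis; gain of signal fitted versus DMSO.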

[4] = system: zebrafish Estrogen Receptor (ESR2A), gene 317734; experiment: ATG_zfER2a_XSP1: Attagene TRANS-FACTORIAL Multi-Species (XSP1) HepG2 Assay for zebrafish Estrogen Receptor (ESR2A) (AID 2283778)
Method in brief: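 Reporter transcripts were quantified by RT-PCR, 6-FAM labelling, HpaI digestion and capillary electrophoresis after 24 h dosing. The cells were HepG2 transiently carrying a zebrafish ER2a–Gal4 construct plus multiplexed UAS reporters; medium contained 3 nM 6-alpha-fluorotestosterone.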

[5] = target: chicken Estrogen Receptor (ESR1), ESR1 (gene 396099) (UniProt P06212); experiment: ATG_chERa_XSP1: Attagene TRANS-FACTORIAL Multi-Species (XSP1) HepG2 Assay for chicken Estrogen Receptor (ESR1) (AID 2283779)
chicken Estrogen Receptor (ESR1), ESR1 (gene 396099), sequence (P06212 whole entry, looked up, the tested form may be a part): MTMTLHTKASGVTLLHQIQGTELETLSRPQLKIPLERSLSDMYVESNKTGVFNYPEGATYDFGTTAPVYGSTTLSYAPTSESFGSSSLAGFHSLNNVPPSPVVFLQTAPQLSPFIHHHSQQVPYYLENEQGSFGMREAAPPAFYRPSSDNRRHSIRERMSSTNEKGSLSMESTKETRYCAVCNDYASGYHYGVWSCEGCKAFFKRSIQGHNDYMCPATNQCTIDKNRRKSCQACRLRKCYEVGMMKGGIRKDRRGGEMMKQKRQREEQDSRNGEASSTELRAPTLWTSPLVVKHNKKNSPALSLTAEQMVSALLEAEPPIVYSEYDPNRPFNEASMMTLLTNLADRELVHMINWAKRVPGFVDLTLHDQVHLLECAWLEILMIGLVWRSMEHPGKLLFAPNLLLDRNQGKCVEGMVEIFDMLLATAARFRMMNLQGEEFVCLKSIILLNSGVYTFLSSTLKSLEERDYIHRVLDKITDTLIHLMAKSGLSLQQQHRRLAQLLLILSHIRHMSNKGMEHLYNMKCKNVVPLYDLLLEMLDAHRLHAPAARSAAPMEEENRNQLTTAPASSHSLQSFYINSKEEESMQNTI
Method in brief: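 Trans-activation of an exogenous chicken ERα–Gal4 chimera read as reporter transcript (RT-PCR, fluorescent labeling, capillary electrophoresis) after 24 h compound exposure of transfected HepG2; medium held 3 nM 6-alpha-fluorotestosterone. Positive-direction fit against DMSO.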

[6] = system: turtle Estrogen Receptor (ESR1), gene 101933533; experiment: ATG_trERa_XSP1: Attagene TRANS-FACTORIAL Multi-Species (XSP1) HepG2 Assay for turtle Estrogen Receptor (ESR1) (AID 2283781)
Method in brief: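 Transactivation measured 24 h post-dose as reporter mRNA (RT-PCR, fluorescent capillary electrophoresis) from an NR-Gal4 turtle ER construct in HepG2. Medium included 3 nM 6-alpha-fluorotestosterone; increase over DMSO fitted.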

AR (gene 367) = AR (gene 367) (UniProt P10275); experiment: ACEA_AR_agonist_80hr: ACEA Biosciences xCELLigence Real-Time Cell Analysis on Androgen Receptor Agonism for Proliferation (AID 2283783);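 further: hits increase impedance growth signal above DMSO baseline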
AR (gene 367), sequence (P10275 whole entry, looked up): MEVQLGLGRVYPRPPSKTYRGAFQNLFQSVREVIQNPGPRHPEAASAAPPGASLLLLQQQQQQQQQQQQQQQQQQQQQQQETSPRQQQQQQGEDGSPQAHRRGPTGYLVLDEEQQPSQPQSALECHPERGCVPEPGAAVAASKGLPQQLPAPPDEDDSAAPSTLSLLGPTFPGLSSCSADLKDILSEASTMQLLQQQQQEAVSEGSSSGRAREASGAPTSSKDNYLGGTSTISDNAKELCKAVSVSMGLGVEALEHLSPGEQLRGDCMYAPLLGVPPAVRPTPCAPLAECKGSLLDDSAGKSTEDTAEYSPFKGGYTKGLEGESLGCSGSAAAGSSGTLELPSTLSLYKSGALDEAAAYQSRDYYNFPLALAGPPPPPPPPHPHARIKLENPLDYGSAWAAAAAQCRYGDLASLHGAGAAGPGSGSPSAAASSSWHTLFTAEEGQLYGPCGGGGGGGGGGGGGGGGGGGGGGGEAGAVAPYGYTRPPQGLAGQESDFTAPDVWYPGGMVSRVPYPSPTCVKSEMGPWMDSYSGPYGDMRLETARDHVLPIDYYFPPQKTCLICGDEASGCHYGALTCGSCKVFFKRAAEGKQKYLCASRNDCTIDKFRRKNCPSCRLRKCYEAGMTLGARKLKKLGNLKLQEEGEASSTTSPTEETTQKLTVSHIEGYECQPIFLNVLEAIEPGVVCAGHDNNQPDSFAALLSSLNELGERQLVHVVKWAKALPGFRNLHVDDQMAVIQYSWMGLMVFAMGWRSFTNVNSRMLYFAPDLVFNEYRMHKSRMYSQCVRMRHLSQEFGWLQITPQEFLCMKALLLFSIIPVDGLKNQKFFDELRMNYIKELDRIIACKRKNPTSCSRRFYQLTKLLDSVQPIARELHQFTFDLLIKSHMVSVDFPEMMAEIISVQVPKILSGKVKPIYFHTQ
Method in brief: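 Eight concentrations, 1:4 serial dilution from a 100 uM final top, in biological duplicate. Impedance-based real-time growth of 22Rv1 cells after overnight baseline, recorded hourly and read at 80 hours. Controls: testosterone, MG132, assay media.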

[7] = target: Estrogen receptor beta (Homo sapiens) (UniProt Q92731); experiment: ATG_hERb_XSP1: Attagene TRANS-FACTORIAL Multi-Species (XSP1) HepG2 Assay for human Estrogen Receptor (ESR2) (AID 2283788)
Estrogen receptor beta (Homo sapiens), sequence (Q92731 whole entry, looked up, the tested form may be a part): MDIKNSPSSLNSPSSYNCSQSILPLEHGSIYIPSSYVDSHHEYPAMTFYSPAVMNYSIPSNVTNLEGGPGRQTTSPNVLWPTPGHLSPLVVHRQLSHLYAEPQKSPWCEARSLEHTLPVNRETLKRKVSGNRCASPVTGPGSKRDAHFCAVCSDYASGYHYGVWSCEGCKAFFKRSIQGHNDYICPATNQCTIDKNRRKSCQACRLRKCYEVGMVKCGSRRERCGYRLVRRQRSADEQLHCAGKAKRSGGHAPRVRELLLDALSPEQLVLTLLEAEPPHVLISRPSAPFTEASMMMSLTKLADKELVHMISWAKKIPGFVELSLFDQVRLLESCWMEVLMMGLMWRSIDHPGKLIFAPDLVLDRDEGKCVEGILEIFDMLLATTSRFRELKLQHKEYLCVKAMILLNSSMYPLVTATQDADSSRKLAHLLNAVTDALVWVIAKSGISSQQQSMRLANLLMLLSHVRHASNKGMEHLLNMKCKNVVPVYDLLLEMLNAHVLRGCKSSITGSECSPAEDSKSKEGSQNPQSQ
Method in brief: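 HepG2 cells transiently transfected with multiplexed GAL4-UAS reporter units carrying chimeric human ERβ-Gal4; 24 h compound exposure with 3 nM 6-alpha-fluorotestosterone present. Reporter mRNA quantified by RT-PCR, FAM labelling and capillary electrophoresis; gain-of-signal fitted versus DMSO.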

[8] = ATG_M_06_XSP1: Attagene TRANS-FACTORIAL Multi-Species (XSP1) HepG2 Assay for M06 Transcription Factor (Internal Marker) (AID 2283790)
Method in brief: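 This background-control readout tracks M06 reporter mRNA, measured by RT-PCR and capillary electrophoresis. HepG2 cells transiently carrying the GAL4-UAS reporter panel were dosed for 24 h with 3 nM 6-alpha-fluorotestosterone added for partial AR stimulation; increases were scored relative to DMSO.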

[9] = ATG_M_61_XSP1: Attagene TRANS-FACTORIAL Multi-Species (XSP1) HepG2 Assay for M61 Transcription Factor (Internal Marker) (AID 2283797)
Method in brief: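 Background-control readout: reporter transcripts measured by RT-PCR and capillary electrophoresis 24 h after dosing transiently transfected HepG2 multi-reporter cells, with 3 nM 6-alpha-fluorotestosterone present. Fitted in the positive direction relative to DMSO.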

[10] = ATG_M_19_XSP1: Attagene TRANS-FACTORIAL Multi-Species (XSP1) HepG2 Assay for M19 Transcription Factor (Internal Marker) (AID 2283798)
Method in brief: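 Readout is reporter mRNA induction quantified via RT-PCR, 6-FAM labeling, HpaI digestion and capillary electrophoresis, fitted in the positive direction versus DMSO baseline. Transfected HepG2 cells exposed 24 h, medium including 3 nM 6-alpha-fluorotestosterone.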

[11] = ATG_M_32_XSP1: Attagene TRANS-FACTORIAL Multi-Species (XSP1) HepG2 Assay for M32 Transcription Factor (Internal Marker) (AID 2283799)
Method in brief: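 Reporter transcripts from the M32 internal-control unit measured by RT-PCR, FAM labelling, HpaI digestion and capillary electrophoresis after 24 h compound exposure of transfected HepG2, 3 nM 6-alpha-fluorotestosterone included; DMSO baseline, positive-direction fit.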

[12] = system: zebrafish Peroxisome Proliferator-activated Receptor gamma (PPARg), gene 557037; experiment: ATG_zfPPARg_XSP1: Attagene TRANS-FACTORIAL Multi-Species (XSP1) HepG2 Assay for zebrafish Peroxisome Proliferator-activated Receptor gamma (PPARg) (AID 2283801)
Method in brief: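 Trans-activation readout of chimeric zebrafish PPARg–GAL4 in transiently transfected human HepG2 cells, 24 h chemical exposure (medium includes 3 nM 6-alpha-fluorotestosterone). Reporter transcripts measured by RT-PCR and capillary electrophoresis, fitted as gain over DMSO.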

**Q.** Which outcome [1] does the source give for `O=C(O)C(F)(F)C(F)(F)C(F)(F)C(F)(F)C(F)(F)C(F)(F)F` here?
**A.** Its outcome is “inactive”.

**Q.** Which outcome [1] does the source give for `NNC(=S)NN` here?
**A.** Its outcome is “inactive”.

**Q.** For `OCc1ccco1`, which outcome [1] is on record?
**A.** Its outcome is “inactive”.

**Q.** With `Oc1cccc2cccnc12` as the compound, how does the AC50 [1] read?
**A.** The AC50 was 18.6 µM (active) and 9.5 µM (active).

**Q.** And the outcome [2]?
**A.** Its outcome is “inactive”.

**Q.** With `CNC` as the compound, how does the outcome [1] read?
**A.** Its outcome is “inactive”.

**Q.** Which outcome [1] does the source give for `C=CC#N` here?
**A.** Its outcome is “inactive”.

**Q.** And the outcome [2]?
**A.** Its outcome is “inactive”.

**Q.** Which outcome [1] does the source give for `[O-][Cl+2]([O-])O` here?
**A.** The outcome was “inactive”.

**Q.** For `O=C(Cc1ccccc1)c1ccccc1`, which outcome [1] is on record?
**A.** Its outcome is “inactive”.

**Q.** For `CCC[CH2][Sn]([CH2]CCC)([CH2]CCC)[O]C(=O)c1ccccc1`, which AC50 [1] is on record?
**A.** Its AC50 is 1.06 µM (active).

**Q.** What about the AC50 [2] of the same compound?
**A.** Its AC50 is 1.28 µM (active).

**Q.** For `COc1cc(-c2ccc(N)c(OC)c2)ccc1N`, which AC50 [1] is on record?
**A.** The AC50 was 18.4 µM (active) and 22.3 µM (active).

**Q.** Which outcome [1] does the source give for `CC1(C)Cc2cccc(O)c2O1` here?
**A.** The outcome was “inactive”.

**Q.** With `CC(C)(C)CC(C)(C)c1ccc(O)cc1` as the compound, how does the AC50 [1] read?
**A.** The AC50 was 8.78 µM (active).

**Q.** And the AC50 [3]?
**A.** The AC50 was 1.86 µM (active).

**Q.** What about the outcome [4] of the same compound?
**A.** Its outcome is “inactive”.

**Q.** What about the AC50 [5] of the same compound?
**A.** The AC50 was 2.21 µM (active).

**Q.** And the AC50 [6]?
**A.** Its AC50 is 2.15 µM (active).

**Q.** And the AC50 [2]?
**A.** Its AC50 is 21.2 µM (active) and 21.4 µM (active) and 21.5 µM (active).

**Q.** And the outcome (AR (gene 367))?
**A.** The outcome was “inactive”.

**Q.** What about the AC50 [7] of the same compound?
**A.** Its AC50 is 2.74 µM (active).

**Q.** What about the outcome [8] of the same compound?
**A.** Its outcome is “inactive”.

**Q.** What about the outcome [9] of the same compound?
**A.** The outcome was “inactive”.

**Q.** What about the outcome [10] of the same compound?
**A.** The outcome was “inactive”.

**Q.** What about the outcome [11] of the same compound?
**A.** Its outcome is “inactive”.

**Q.** And the outcome [12]?
**A.** Its outcome is “inactive”.

**Q.** For `CCCCCCCCc1ccc(O)cc1`, which AC50 [1] is on record?
**A.** Its AC50 is 28.9 µM (active).

**Q.** What about the AC50 [2] of the same compound?
**A.** Its AC50 is 24.4 µM (active).

**Q.** With `C=CCc1ccc(OC)cc1` as the compound, how does the outcome [1] read?
**A.** The outcome was “inactive”.

**Q.** Which outcome [1] does the source give for `O=S(=O)(c1ccc(Cl)cc1)c1ccc(Cl)cc1` here?
**A.** The outcome was “inactive”.

**Q.** Which outcome [1] does the source give for `N#CN=C(N)N` here?
**A.** The outcome was “inactive”.

**Q.** Which AC50 [1] does the source give for `CCC(C)(C)c1ccc(O)c(C(C)(C)CC)c1` here?
**A.** Its AC50 is 47.9 µM (active).

**Q.** For `CC(=O)c1cc(C(C)(C)C)cc2c1CCC2(C)C`, which outcome [1] is on record?
**A.** Its outcome is “inactive”.

**Q.** And the outcome [2]?
**A.** Its outcome is “inactive”.

**Q.** Which AC50 [1] does the source give for `Oc1ccc(-c2ccccc2)cc1` here?
**A.** Its AC50 is 1.1 µM (active).

**Q.** For `O=C1C(Cl)=C(Cl)C(=O)c2ccccc21`, which outcome [1] is on record?
**A.** Its outcome is “inactive”.

**Q.** With `COc1ccc(C=O)cc1` as the compound, how does the outcome [1] read?
**A.** Its outcome is “inactive”.

**Q.** With `CCCCCCCCSC(=O)Oc1cc(Cl)nnc1-c1ccccc1` as the compound, how does the outcome [1] read?
**A.** The outcome was “inactive”.

**Q.** With `CCOP(=S)(OCC)SCSP(=S)(OCC)OCC` as the compound, how does the AC50 [1] read?
**A.** Its AC50 is 67 µM (active).

**Q.** Which outcome [1] does the source give for `Cl/C=C/Cl` here?
**A.** Its outcome is “inactive”.

**Q.** What does the source list for `CC(C)C1CCC(Cc2ccc(Cl)cc2)C1(O)Cn1cncn1` (configuration not stated)?
**A.** AC50 [1]: 4.94 µM (active); AC50 [2]: 19.9 µM (active)

**Q.** For `Clc1ccc(C2(Cn3cncn3)CC(Br)CO2)c(Cl)c1` (configuration not stated), which outcome [1] is on record?
**A.** Its outcome is “inactive”.

**Q.** With `Cc1ccc(N)cc1Cl` as the compound, how does the outcome [1] read?
**A.** The outcome was “inactive”.

**Q.** Which results are given for `C=C(C)C#N`?
**A.** outcome [1]: inactive; outcome [2]: inactive
